Compound activity: PubChem, several laboratories
tim23-1 inh: growth inhibitors of tim23-1 mutant yeast. S. cerevisiae tim23-1 growth, BacTiter-Glo luminescence, 24 h. inhibition, % at 20 µM. actives 1.3% (n = 330,000). AID 463212;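 active means growth inhibition of the mutant yeast at or above 50%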;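 further: temperature-sensitive mutant grown at 25 °C; plate controls were DMSO-treated mutant yeast for no effect and medium wells lacking yeast for full effect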
V-ATPase pHluor: regulators of yeast V-ATPase proton transport; S. cerevisiae, pHLuorin cytosolic pH fluorescence; response, % at 10 µM; actives 0.37% (n = 350,000); AID 504577; in the data active means response mostly above about 7.3%, no sharp cut-off; inactive means mostly below about 5.4%; further: actives read high
TIM10 inh: TIM10 yeast growth inhibition; S. cerevisiae TIM10 strain growth, BacTiter-Glo luminescence, 24 h; inhibition, % at 10 µM; actives 1.4% (n = 330,000);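 active means inhibition of 40% or more at the single tested concentration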;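 further: wild-type TIM10 isogenic control strain grown at permissive 25 °C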
tim10-1 inh: tim10-1 yeast growth inhibition. inhibition, % at 20 µM. actives 2.2% (n = 330,000). S. cerevisiae tim10-1 ts strain growth, BacTiter-Glo, 24 h;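 active means inhibition of at least 40%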;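 further: mutant grown at 25 °C; 0% = DMSO wells with yeast and 100% = wells holding no yeast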
PfHsp90 set2: inhibits growth of yeast expressing Plasmodium falciparum Hsp90 | S. cerevisiae expressing PfHsp90, BacTiter-Glo ATP, 48 h; yeast lacking PDR1 and PDR3 efflux regulators | inhibition, % at 9.4 µM | actives 0.32% (n = 310,000) | AID 504621;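 active means every replicate shows inhibition above about 80%, whatever the replicate mean, limit read from the data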;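 further: 0% = DMSO neutral controls and 100% = 20 µM radicicol positive controls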
tim10-1 conf: confirmation of tim10-1 mutant yeast growth inhibitors. actives 56% (n = 7,400). AID 463213. S. cerevisiae tim10-1 ts strain growth, BacTiter-Glo, 24 h. inhibition, % at 20 µM. shares compounds with tim10-1 inh;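 active means inhibition of yeast growth at or above a set limit in either of two repeat tests at 20 µM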;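 further: tim10-1 mutant grown at permissive 25 °C to find synthetic lethal compounds; 0% = DMSO yeast wells and 100% = medium wells without yeast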
An asterisk follows results filed as active; x = no result given. In the library only some 3.7% were active in any assay of this set; here they are far more common.

SMILES	tim23-1 inh	V-ATPase pHluor	TIM10 inh	tim10-1 inh	PfHsp90 set2	tim10-1 conf
CCC1=NN2C(=N)/C(=C\c3cccn3-c3ccc(OC)cc3)C(=O)N=C2S1	20	-4	34	31	7	x
COc1ccc(NCc2ccc([N+](=O)[O-])s2)c(OC)c1	x	1	x	x	-1	x
O=c1nc(/C=C/c2ccc(-c3ccc(F)cc3)o2)cc(C(F)(F)F)[nH]1	48	x	34	47*	x	31*
CCN1CCN(c2nc3c(c(=O)[nH]c(=O)n3C)n2Cc2cccc(C)c2)CC1	x	0	x	x	x	x
O=C(Cc1ccc(Cl)cc1)Nc1ccc(Br)cn1	31	-1	16	41*	-13	16
CCCCC(=O)NC(c1ccc(OC)cc1)c1ccc2cccnc2c1O (stereo unspecified)	x	-2	x	x	x	x
CCn1c(C)cc(O)c(C(=O)Nc2cccc(Cl)c2)c1=O	15	-1	-3	45*	-6	7
O=C(/C=C/Nc1ccccc1O)c1ccco1	-30	1	-50	-64	14	x
COc1ccc(-c2cc(C3CC3)nc3sc(C#N)c(N)c23)cc1	47	-1	35	44*	-1	57*
CC1(C)O[C@@H]2[C@H](O1)[C@@H](CO)O[C@H]2n1cnc2c(N)ncnc21	-2	1	-8	-10	27	x
CCN(c1ccc(OC)cc1)S(=O)(=O)c1nnc(NC(=O)CC(C)C)s1	4	3	-13	-7	14	x
COc1ccc(-c2cc(-c3ccc(Cl)cc3)n[nH]2)c(O)c1	45	4	29	41*	1	45*
CCCCOc1cccc(C(=O)NC(=S)Nc2cccnc2)c1	43	4	16	43*	7	14
ON=C(CCc1ccccc1)CCc1ccccc1	x	-2	x	x	x	x
CC(C)(C)C1CCc2c(C(=O)N/N=C/c3cccs3)csc2C1 (stereo unspecified)	37	2	33	47*	3	32*
Cc1ccc(C)c(CSc2nnc([C@@H](N)C(C)C)o2)c1	35	2	19	45*	x	49*
Cc1cc(O)c(C(C[N+](=O)[O-])c2ccc(Cl)cc2Cl)c(=O)o1 (stereo unspecified)	27	2	27	43*	x	26
S=c1[nH]nc(-c2ccco2)n1/N=C/C=C/c1ccccc1	36	3	37	41*	5	30*
CC1Oc2ccccc2N(CC(=O)c2ccccc2)C1=O (stereo unspecified)	16	-3	6	29	x	x
CCc1cc(-c2n[nH]c(=S)n2-c2ccccc2C)cs1	35	1	22	42*	-17	35*
CC1(C)CC(=O)C2=C(C1)N(c1cccnc1)C(N)=C(C#N)C2c1cccs1 (stereo unspecified)	22	4	-1	40*	2	33*
CC(=O)N1CCN(c2ccccc2NC(=O)c2ccco2)CC1	2	0	-3	13	-5	x
COc1ccc(/C=C(/NC(=O)c2ccccc2)C(=O)N/N=C/c2sccc2C)cc1	12	-2	9	5	9	x
C/C(=N\NC(=O)c1ccccc1)c1ccccc1F	8	3	2	9	x	x
Cc1[nH]n(-c2ccccc2)c(=O)c1C(c1cccc([N+](=O)[O-])c1O)c1c(C)[nH]n(-c2ccccc2)c1=O	33	2	7	42*	4	23
SMILES	tim23-1 inh	V-ATPase pHluor	TIM10 inh	tim10-1 inh	PfHsp90 set2	tim10-1 conf
Cc1ccc(C(=O)N2CCC3(CC2)Oc2ccc(F)cc2C(=O)C32CC(c3ccc(Cl)cc3)=NO2)s1 (stereo unspecified)	0	-1	-6	51*	x	33*
CCCC[C@@H]1CNC(=S)N1CCC12CC3CC(CC(C3)C1)C2	36	1	10	42*	0	16
CC(C)(C)N1C(=O)c2ccc(C(=O)Nc3ccc(O)cc3)cc2C1=O	24	0	-5	5	-21	x
CCOc1ccc(C(=O)Nc2cnn(Cc3ccc(Cl)c(Cl)c3)c2)cc1	33	40*	31	41*	-3	35*
CC1CCc2nc(NC(=O)C3COc4ccccc4O3)sc2C1 (stereo unspecified)	38	-1	27	49*	-2	27
CC1CCCCN1C(=O)C1CCN(c2nc(-c3ccccc3)nc3c2CCC3)CC1 (stereo unspecified)	49	-2	16	56*	-3	10
N/C(=N\OC(=O)c1ccccc1Cl)c1ccccn1	9	-1	21	23	18	x
CC(C)[C@H](NC(=O)c1ccccc1F)C(=O)NC1CCCCCCC1	15	2	6	17	24	x
Cc1ccc(S(=O)(=O)N[C@H](C(=O)N2CCC(C(=O)N[C@@H](CC(=O)O)C(=O)O)CC2)C(C)C)cc1	15	-1	3	5	-9	x
Cc1ccc(S(=O)(=O)CCc2nnc(NC(=O)c3ccccn3)s2)cc1	19	-3	8	44*	-6	29
C=CCOC(=O)C1=C(C)N=C2SCCC(=O)N2C1/C=C/c1ccccc1 (stereo unspecified)	14	-2	18	42*	x	14
Oc1ccc(/C=N/Nc2nccnc2Cl)cc1	35	-3	30	47*	-3	40*
CCOC(=O)N1CCN(C(=O)c2cccc(N3C(=O)NC4CC3(C)Oc3ccc(Cl)cc34)c2)CC1 (stereo unspecified)	5	-1	20	45*	-6	11
Cc1nn(C(C)(C)C)c(OC(=O)c2ccc3c(c2)OCO3)c1S(=O)(=O)c1ccccc1	43	3	31	46*	2	35*
CCC(=O)NC(=S)NNC(=O)c1ccc(OC)cc1	-30	1	-34	-7	x	x
Cc1cc(Cl)ccc1OC(C)C(=O)N1CCCN(C(=O)C(C)Oc2ccc(Cl)cc2C)CC1 (stereo unspecified)	40	-1	10	44*	1	25
S=c1[nH]nc(-c2ccco2)n1/N=C/c1cccc(Cl)c1Cl	36	-2	32	41*	-53	33*
Cc1ccccc1SCC(=O)Nc1cccc(C#N)c1	12	-1	11	44*	16	18
Cc1nn(Cc2ccc(Cl)cc2)c(C)c1NC(=O)c1noc2c1CCCCC2	38	2	35	43*	x	44*
Cn1c(=O)n(Cc2ccc(F)cc2)c(=O)c2c1nc1n2CCCN1C1CCCCC1	40	-1	33	48*	9	18
CC(C)Cc1nnc(NC(=O)CCC(=O)N2CCN(c3ccc(Cl)cc3)CC2)s1	7	3	5	29	-23	x
COc1ccc(-n2ncc(S(=O)(=O)c3ccccc3)c2-c2ccc(Cl)cc2)cc1	32	-1	3	41*	36	25
CN1CCN(C(=O)c2ccc(NS(=O)(=O)c3cccc([N+](=O)[O-])c3)cc2)CC1	-7	-1	-7	-21	x	x
CCOP(=O)(OCC)C(Nc1ccccn1)c1ccc(F)cc1 (stereo unspecified)	19	-2	28	22	9	x
O=C(OCC(=O)N1CCCC1)c1c(Cl)ccc(Cl)c1Cl	8	-5	4	2	-3	x
CCOC(=O)C1CCCCN1S(=O)(=O)c1cc2c(cc1C)NC(=O)CO2 (stereo unspecified)	13	1	15	20	7	x
